# Experimental data from ChEMBL document CHEMBL3433997, “St. Jude Leishmania screening dataset” (2016).
# Molecular target: Glucose transporter (Leishmania mexicana) (UniProt O61059)
# Test: ST_JUDE_LEISH: Cytotoxicity at 2uM final concentration against transgenic Leishmania Mexicana promastigotes LmGT2 that are glucose transport deficient and complemented with the L. Mexicana glucose transporter 2. Activity is measured by DNA content using SYBR green in vitro
# Type: functional
row,Compound,inhibition [%]
1,CC(C)COc1ccc(Cl)cc1Cc1ccc(-c2nc3cc(F)c(F)cc3[nH]2)o1,1.02
2,O=C(NCCCCN1CCC(c2ccc3c(c2OC(=O)c2ccc(NC(=O)c4ccc(Cl)cc4)cc2)CCCC3)CC1)c1ccc(NC(=O)c2ccc(Cl)cc2)cc1,3.18
3,Oc1ccc(CCNc2nc(NCCCOc3cccc(-c4ccccc4)c3)nc(N3CCNCC3)n2)cc1,2.5
4,CCN(CC)CCN(Cc1ccc(-c2ccc(C(F)(F)F)cc2)cc1)C(=O)Cn1c(CCc2cc(F)cc(F)c2F)nc(=O)c2ccccc21,-0.7
5,O=C(C=Cc1ccc(Cl)c(Cl)c1)NCCCCCN1CCC(CCCNC(=O)/C=C/c2ccccc2)CC1,1.62
6,CC(C)[C@H](NC(=O)c1ccc(O)c(-c2cccc(C(F)(F)F)c2)c1)C(=O)NC1CCCc2ccccc21 (some centres undefined),0.81
7,Cn1nc(C(F)(F)F)cc1-c1ccc(C(=O)Nc2ccc3c(c2)CNCC3(C)C)s1,2.34
8,COc1cc(C)nc2ccc(NC(=O)c3ccc(C(=O)Nc4ccc5nc(C)cc(OC)c5c4)cc3)cc12,1.25
9,COc1ccc(Cc2cccc(C(C(=O)NCc3cc(Cl)cc(Cl)c3)N3CCN(C)CC3)c2)cc1 (centres undefined),0.4
10,Cc1cc(N2CCCC2)nc(Nc2ccc(NC(=O)C(C)Oc3ccccc3)cc2)n1 (centres undefined),7.47
11,COc1ccc(Nc2nc(NC3CCN(C)CC3)cc(-c3ccc(OC)cc3)n2)cc1,2.87
12,O=C(NCc1cccs1)[C@H](Cc1ccccc1)Nc1ccnc(NCCc2ccccc2)n1,-0.38
13,O=C(Nc1cccnc1)c1cc(-c2cc(Cl)ccc2O)n[nH]1,3.15
14,COc1ccc2nc(-c3ccc(C(=O)NCCCN4CCN(c5cc(Cl)ccc5OC)CC4)cc3)[nH]c2c1,-0.2
15,CCn1c(Sc2ccc([N+](=O)[O-])c(C#N)c2)nnc1-c1cccc(Cl)c1,-1.08
16,O=C(NC1CCCCC1)C1CCCN(C(=O)c2ccc(O)c(-c3ccc(Cl)c(Cl)c3)c2)C1 (centres undefined),-0.03
17,CCC(CC)(CCC#N)CN(C[C@@H](O)[C@H](Cc1ccccc1)NC(=O)OC(C)(C)C)S(=O)(=O)c1ccc(OC)cc1,0.65
18,O=C(CCN1C(=O)c2ccccc2C1=O)N1CCN(CC=Cc2ccccc2)CC1,-1.76
19,Cc1nc(N)nc(N)c1-c1ccc(Cl)c(Cl)c1,5.34
20,COc1ccc2nccc([C@@H](O)CN3CCC(NCCOc4c(C)cccc4F)CC3)c2c1,4.05
21,N=C(N)Nc1nc(-c2cccc(NC(=O)C(F)(F)F)c2)cs1,3.35
22,COc1ccc(NC(=O)[C@H](CC(C)C)Nc2cc(C)nc(NCCc3ccccc3OC)n2)cc1,0.24
23,COc1ccc(OC)c2c1CCN(C)C2Cc1cccc2ccccc12 (centres undefined),1.61
24,CC(C)CNCc1cccc(-c2ccc(CN(C(=O)NCCc3ccccc3)C3CCN(Cc4ccccc4)CC3)cc2)c1,56.8
